# From PubChem BioAssay
# Records with an inconclusive call do not appear. For some assays here: Measured potencies and affinities stand elsewhere. The source made the active and inactive calls. Unless noted, the rule behind the calls is not given here.
# Legend:
# [1] = antimalarial activity against Dd2 strain (AID 2302;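 active = growth inhibition above 50% at the single 2 µM test dose, taken to imply half-maximal potency below 2 µM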;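 note: 0% = DMSO untreated growth and 100% = chloroquine plus artemisinin killed control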); settings: P. falciparum Dd2 in RBCs, LDH growth readout, 72 h; at 2 µM; stronger effect = higher value
# [2] = human hepatoma cell viability loss – ATP luminescence, cytotoxicity control for P. falciparum antimalarial project, primary screen (AID 2303;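 active = inhibition above 50%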;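 note: 0% = DMSO wells and 100% = digitonin-killed cells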); settings: HepG2 viability, 24-48 h, at 10 µM, stronger effect = higher value
# [3] = molecular target: L-lactate dehydrogenase (Plasmodium falciparum (isolate CDC / Honduras)) (UniProt Q27743); experiment: PfLDH activity inhibition – cell lysate, 3D7 strain, counter-screen for P. falciparum growth inhibition project (AID 2304);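 note: 0% = vehicle and 100% = reference inhibitor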; settings: P. falciparum 3D7 crude extract, LDH APAD/NBT absorbance; at 2 µM; stronger effect = higher value
# [4] = inhibition of 3D7 malaria parasite growth – strain 3D7 (AID 2306);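 note: 0% = DMSO wells and 100% = chloroquine plus artemisinin control wells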; settings: P. falciparum 3D7 erythrocytic growth, LDH absorbance, 72 h; at 2 µM; stronger effect = higher value
# [5] = molecular target: Protein kinase 7 (PK7), Plasmodium falciparum 3D7 (PF3D7_0213400) (UniProt Q7YTF7); experiment: inhibition of Plasmodium PK7 catalytic activity – biochemical, TCAMS antimalarial set, Kinase-Glo luminescence (AID 1159587); settings: recombinant PfPK7, Kinase-Glo ATP depletion luminescence
# [6] = molecular target: Calcium-dependent protein kinase 4 (Plasmodium falciparum (isolate 3D7)) (UniProt Q8IBS5); experiment: PfCDPK4 kinase inhibitors, biochemical, TCAMS library (AID 1159588; cut-off not given, nearly all actives have IC50 up to about 0.91 µM); settings: recombinant PfCDPK4, Kinase-Glo ATP depletion luminescence
# [7] = GFP-Q80 aggregate reduction, neuronal-like cells, cell-based, NGF-treated PC12, GFPQ80 (AID 1614); settings: PC12 NGF-treated GFP-polyQ80 inclusion reduction;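 note: lower means fewer inclusions and 0 means no inclusions at all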
# [8] = selective SMN2 exon splicing luciferase activators – cell-based, SMN2/SMN1 luciferase reporters (AID 1598); settings: SMN2 vs SMN1 luciferase splicing reporter cells, at 10 µM; SMN1 luciferase ratio: measured here: SMN1 luciferase reporter average; SMN2 luciferase ratio: measured here: SMN2 luciferase reporter average, stronger effect = higher value; SMN2/SMN1 luciferase ratio: stronger effect = higher value
# [9] = rescue of PC12 cells from polyQ htt toxicity – LDH release (AID 1610); settings: PC12 mutant huntingtin toxicity, final LDH at 4 uM, stronger effect = lower value
# L-lactate dehydrogenase (Plasmodium falciparum (isolate CDC / Honduras)), sequence (Q27743 whole entry, looked up): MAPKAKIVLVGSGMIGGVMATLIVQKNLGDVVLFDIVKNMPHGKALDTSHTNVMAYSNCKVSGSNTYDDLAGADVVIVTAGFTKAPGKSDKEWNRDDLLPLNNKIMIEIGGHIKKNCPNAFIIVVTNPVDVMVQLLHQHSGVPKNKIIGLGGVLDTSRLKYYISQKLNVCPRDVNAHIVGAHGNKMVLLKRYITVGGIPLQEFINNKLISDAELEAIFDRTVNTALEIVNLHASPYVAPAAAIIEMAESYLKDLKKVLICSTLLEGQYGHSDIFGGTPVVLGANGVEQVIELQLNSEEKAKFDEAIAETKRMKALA
# Protein kinase 7 (PK7), Plasmodium falciparum 3D7 (PF3D7_0213400), sequence (Q7YTF7 1-343): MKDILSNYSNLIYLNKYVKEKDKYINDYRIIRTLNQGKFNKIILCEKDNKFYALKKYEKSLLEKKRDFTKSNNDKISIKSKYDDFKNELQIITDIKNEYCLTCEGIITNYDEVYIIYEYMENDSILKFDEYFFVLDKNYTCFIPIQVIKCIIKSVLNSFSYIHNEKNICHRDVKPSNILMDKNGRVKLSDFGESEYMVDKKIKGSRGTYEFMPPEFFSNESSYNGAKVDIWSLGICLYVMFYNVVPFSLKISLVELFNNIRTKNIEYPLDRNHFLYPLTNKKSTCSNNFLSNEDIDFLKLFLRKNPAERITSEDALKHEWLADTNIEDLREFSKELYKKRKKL
# Calcium-dependent protein kinase 4 (Plasmodium falciparum (isolate 3D7)), sequence (Q8IBS5 whole entry, looked up): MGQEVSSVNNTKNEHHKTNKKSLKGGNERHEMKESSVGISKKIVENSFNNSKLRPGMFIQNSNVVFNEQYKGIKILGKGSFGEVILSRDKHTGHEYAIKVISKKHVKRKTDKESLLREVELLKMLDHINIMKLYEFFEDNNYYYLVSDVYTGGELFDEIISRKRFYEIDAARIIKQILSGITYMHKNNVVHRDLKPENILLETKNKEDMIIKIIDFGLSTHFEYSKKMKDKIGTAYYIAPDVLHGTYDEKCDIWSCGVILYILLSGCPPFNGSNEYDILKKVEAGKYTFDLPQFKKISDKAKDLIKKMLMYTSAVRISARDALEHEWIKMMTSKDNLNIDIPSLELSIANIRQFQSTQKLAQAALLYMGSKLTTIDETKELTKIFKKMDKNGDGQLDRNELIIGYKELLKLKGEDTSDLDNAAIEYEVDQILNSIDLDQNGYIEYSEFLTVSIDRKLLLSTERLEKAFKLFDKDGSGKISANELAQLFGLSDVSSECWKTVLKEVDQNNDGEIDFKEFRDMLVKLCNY
structure (smiles),measurement,setting,value
CC[C@H]1CN2CC[C@H]1C[C@@H]2[C@@H](O)c1ccnc2ccc(OC)cc12,growth inhibition,[1],95% (active)
same,inhibition,[2],-3% (inactive)
same,inhibition,[3],1% (inactive)
same,growth inhibition,[4],100% (active)
same,outcome,[5],inactive
same,outcome,[6],inactive
FC(F)(F)c1cccc(N2CCNCC2)c1,inclusion score,[7],2
C=C[C@H]1CN2CC[C@H]1C[C@H]2[C@H](O)c1ccnc2ccccc12,inclusion score,[7],2
same,growth inhibition,[1],3% (inactive)
same,inhibition,[2],9% (inactive)
same,inhibition,[3],2% (inactive)
same,growth inhibition,[4],100% (active)
same,outcome,[5],inactive
same,outcome,[6],inactive
CC[C@@]1(O)C(=O)OCc2c1cc1n(c2=O)Cc2cc3ccccc3nc2-1,SMN1 luciferase ratio,[8],0.16
same,SMN2/SMN1 luciferase ratio,[8],1.74 (active)
same,SMN2 luciferase ratio,[8],0.26
O=c1ccc2cc(O[C@@H]3O[C@H](CO)[C@@H](O)[C@H](O)[C@H]3O)c(O)cc2o1,inclusion score,[7],2
COc1ccc(C[C@H]2NC[C@H](O)[C@H]2OC(C)=O)cc1,growth inhibition,[1],98% (active)
same,inhibition,[2],39% (inactive)
same,inhibition,[3],6% (inactive)
same,growth inhibition,[4],100% (active)
same,outcome,[5],inactive
same,outcome,[6],inactive
O=c1c2ccccc2[se]n1-c1ccccc1,normalised LDH release,[9],0.64
CC[C@@H](CO)NC(=O)[C@@H]1C=C2c3cccc4[nH]cc(c34)C[C@H]2N(C)C1,inclusion score,[7],2
C=C[C@H]1CN2CC[C@H]1C[C@@H]2[C@@H](O)c1ccnc2ccccc12,growth inhibition,[1],2% (inactive)
same,inhibition,[2],-7% (inactive)
same,inhibition,[3],3% (inactive)
same,growth inhibition,[4],101% (active)
same,outcome,[5],inactive
same,outcome,[6],inactive
